Bioassay records: PubChem, National Center for Advancing Translational Sciences (NCATS)
Only some compounds are listed: those with a hit (about 2.4% of all), similar ones and a draw of the others.
ALOX12 inh – inhibitors of human 12S-lipoxygenase ALOX12. P18054. purified 12hLO, xylenol orange hydroperoxide absorbance. Potency, µM (top dose mostly 108 µM), usual class: inhibitors. 1.1% of 580,000 active. AID 1671190
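Hydroperoxide product was detected by ferrous iron/xylenol orange as the 573 to 405 nm absorbance ratio. Arachidonic acid at 40 uM (final) was turned over for 30 min at room temperature by 150 nM human 12hLO, pH 7.0 Hepes buffer, after 15 min compound preincubation.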
TDP1 inh – TDP1 (human) enzyme inhibition; recombinant TDP1, AlphaScreen DNA substrate cleavage; Potency, µM (doses to about 130 µM), actives largely listed as inhibitors; AID 485290; Q9NUW8; 0.28% of 350,000 active; further: nearly all actives have a fitted effect of over 40% in size
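Enzyme-compound mixtures sat 15 min at room temperature, followed by a 5 min reaction with 15 nM final substrate and 10 min with AlphaScreen beads. Recombinant human Tdp1 was used at 1 nM final.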
TSG101-PTAP inh – blocks PTAP/TSG101 interaction to inhibit HIV-1 budding; Fluorescence polarization, FITC-PTAP peptide / Tsg101 binding; Potency, µM (doses to about 115 µM), hits mostly inhibitors; 340,000 tested, under 10 active; AID 493005; active means well fitted inhibition curve with a large enough effect in the main read-out, with a control signal flat, not every such curve was filed as active; inconclusive means small, poorly fitted or top-dose-only effect, or effect the other way, or a change in a side signal; inactive means no such curve, though single readings can be large or run the other way
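Fluorescence polarization binding of Tsg101 binding domain (10 uM final) to FITC-labeled PTAP peptide (50 nM final) in HEPES pH 7.5 buffer with NaCl, Tween 20, EDTA, TCEP. Compounds added before peptide; binding 20 min at RT.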
ClpP mod – qHTS Assay for Activators of ClpP. purified B. subtilis ClpP, FRET peptide cleavage, 20 min. AID 651965, 2013. Potency, µM (series often up to 57.5 µM). 1.9% of 340,000 active; active means well fitted falling curve with a large enough effect; inconclusive means small, poorly fitted or top-dose-only effect; inactive means no such curve, though single readings can be large or run the other way; further: the source files actives as falling curves though it sought activators and does not explain the sign; nearly all actives have a fitted effect of over 65% in size
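Purified B. subtilis ClpP, 10 microg/mL final in Tris/HCl pH8 with KCl, BSA, glycerol and Tween-20, cleaved an Abz/nitrotyrosine-quenched decapeptide. Fluorescence (ex 320, em 430) was read at 0 and 20 min at room temperature. Delta was normalized to 5.8 microM ADEP and DMSO/no-enzyme controls.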
Rango dissoc inh – inhibition of RanGTP-driven Rango-importin beta dissociation. Potency, µM (highest dose often 46.1 µM). AID 540253. Biochemical FRET Rango-importin beta, RanGTP-induced dissociation. 0.071% of 340,000 active; calls by dose curve; further: nearly all actives have a fitted effect of over 45% in size
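Quantitative HTS using a FRET biosensor: 0.1 uM Rango, 0.25 uM importin beta, 0.6 uM Ran, 2 mM GTP, 0.2 uM RCC1 final, PBS with DTT, Tween-20 and BSA. Post-read taken 45 min after Ran addition.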
Rango-impB inh – Rango-importin beta binding inhibition; Q14974; Rango CFP/YFP FRET sensor + importin beta, 45 min; Potency, µM (series often up to 92.2 µM); 0.031% of 340,000 active; AID 540263; calls by dose curve; further: nearly all actives have a fitted effect of over 15% in size
Target sequence (Q14974 whole entry, looked up): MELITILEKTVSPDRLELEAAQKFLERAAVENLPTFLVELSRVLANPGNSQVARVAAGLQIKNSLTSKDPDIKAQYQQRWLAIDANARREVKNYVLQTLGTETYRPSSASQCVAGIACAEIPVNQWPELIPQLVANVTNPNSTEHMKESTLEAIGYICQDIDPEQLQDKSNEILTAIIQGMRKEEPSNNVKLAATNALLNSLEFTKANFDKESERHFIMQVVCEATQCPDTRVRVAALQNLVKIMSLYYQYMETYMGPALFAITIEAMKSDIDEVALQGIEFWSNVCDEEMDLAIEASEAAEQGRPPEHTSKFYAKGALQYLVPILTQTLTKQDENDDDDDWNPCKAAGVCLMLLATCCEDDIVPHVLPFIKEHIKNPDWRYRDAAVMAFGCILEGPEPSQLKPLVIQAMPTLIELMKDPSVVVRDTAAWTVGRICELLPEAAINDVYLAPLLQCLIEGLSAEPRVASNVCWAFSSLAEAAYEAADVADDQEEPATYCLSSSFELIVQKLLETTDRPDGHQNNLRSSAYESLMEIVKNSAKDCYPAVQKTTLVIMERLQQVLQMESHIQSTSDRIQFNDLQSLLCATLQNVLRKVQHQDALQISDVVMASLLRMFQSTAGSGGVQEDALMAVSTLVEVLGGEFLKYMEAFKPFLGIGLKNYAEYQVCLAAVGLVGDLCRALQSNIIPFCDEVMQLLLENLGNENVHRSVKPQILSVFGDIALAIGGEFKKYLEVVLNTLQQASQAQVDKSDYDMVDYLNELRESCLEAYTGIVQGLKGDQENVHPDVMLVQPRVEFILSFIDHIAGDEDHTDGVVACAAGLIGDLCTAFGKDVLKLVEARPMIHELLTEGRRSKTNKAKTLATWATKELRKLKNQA
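FRET biosensor (snurportin 1 IBB flanked by EYFP and cerulean), 50 nM, with compound 5 min, then 0.125 microM importin beta in PBS, 1 mM DTT, 0.02% Tween-20, 0.1% BSA. CFP/YFP ratio read after 45 min at room temperature; pre-read flags interference.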
A number is an active result; n = inactive; u = inconclusive; x = not tested or not shown; [ ] = remark or other dose. Unless noted, the call rests on the fitted dose curve; in most records, active means well fitted curve in the direction sought with a large enough effect; inconclusive means small, poorly fitted or top-dose-only effect, or another doubt; inactive means no such curve, though single readings can be large; an effect the other way counts as inactive or inconclusive.

SMILES	ALOX12 inh	TDP1 inh	TSG101-PTAP inh	ClpP mod	Rango dissoc inh	Rango-impB inh
CC(C)C[C@@H](CN1CCCC1CN1C(=S)NC[C@@H]1Cc1ccccc1)N1C[C@H](Cc2ccccc2)N(CCc2ccccc2)C1=S (some centres not stated)	40µM	x	x	n	x	x
O=C(CCC(=O)c1ccc2c(c1)OCCO2)OCC(=O)c1ccc(Cl)c(Cl)c1	n	x	x	x	x	x
CN(C(=O)C(C)(C)C)C1CCCc2ccccc21 (configuration not stated)	n	x	x	x	x	x
Cc1ccc(S(=O)(=O)Nc2ccccc2NS(=O)(=O)c2ccc(C)cc2)cc1	7.9µM	x	x	n	x	x
COC(=O)C1=C(C)N(Cc2ccc(Cl)cc2)C(=S)NC1c1ccccc1 (configuration not stated)	40µM	x	x	x	x	x
Cc1cn2nc(C(=O)NCc3ccc(C(F)(F)F)cc3)cc2c(N2CCCC2)n1	n	x	x	x	x	x
COc1ccc([C@H]2Cc3cc(O)cc(O)c3C(=O)O2)cc1O	22µM	n	n	n	n	n
CN1CC(n2ccnc2-c2cnc(-c3cccc4ccccc34)nc2)CCC1=O (configuration not stated)	n	x	x	x	x	x
Cc1ccc2nc(-c3ccc(Cl)s3)c(Nc3ccc4c(c3)OCCO4)n2c1	n	n	x	u	x	x
O=C(C1CC1)N1CCCCCC1c1nnc(-c2ccccc2)o1 (configuration not stated)	n	x	x	x	x	x
COCCN1C(=O)c2cccn2CC1CNC(=O)c1cc(C)nn1C (configuration not stated)	n	x	x	x	x	x
COc1ccc(-n2nc(C)c([C@H]3C=C[C@@H](OC(=O)N[C@H](C)c4ccccc4)C3)c2C)cc1	n	x	x	x	x	x
Cc1ccc(C)c(CN2C(=O)NC3(CCN(C(=O)Cc4cccc(F)c4)CC3)C2=O)c1	n	x	x	x	x	x
Nc1cc(S(=O)(=O)Nc2ccccc2Cl)ccc1N1CCCCC1	28µM	n	n	n	n	u
CCOc1cc(/C=C2/C(=N)N3C(=NC2=O)SN=C3S(=O)(=O)C(C)C)ccc1OC(=O)c1ccco1	u	n	n	n	u	u
O=C(NC1CCCCC1)c1cccc2ccccc12	n	x	x	x	x	x
CCCCC(=O)NC(=S)Nc1cccc(Cl)c1N1CCCCC1	35µM	n	n	n	u	n
Cc1cc(N2CCN(C(=O)c3ccco3)CC2)n2nc(-c3cccc(Cl)c3)cc2n1	n	n	n	35µM	n	n
CC12C=C(/C=C/C=C/c3ccccc3)C(C)(C1)C(/C=C/c1ccccc1)CC2=O (configuration not stated)	x	n[21 µM]	x	x	x	x
Cc1ccccc1NC(=S)NCCC(c1ccccc1)c1ccccc1	32µM	n	n	13µM	n	n
O=C(Cc1ccccc1F)NC1CCN(c2cc(-c3ccccc3)[nH]n2)CC1	n	x	x	x	x	x
COc1ccc(Nc2nccc3c2cc(-c2ccccc2OC)n3C)cc1OC	n	x	x	x	x	x
CCOc1ccc(NC(=S)Nc2cc(OC)c(Cl)cc2OC)cc1	40µM	n	n	n	n	n
COc1ccc(NC(=O)Cc2nnc(SCC(=O)Nc3cc(C)ccc3OC)n2C)cc1	n	n	n	25.1µM	u	n
CCN1CCC(O)(/C=C/c2ccc(C(C)C)cc2)C(C(=O)/C=C/c2ccc(C(C)C)cc2)C1 (configuration not stated)	1.8µM	x	n	n	n	n
SMILES	ALOX12 inh	TDP1 inh	TSG101-PTAP inh	ClpP mod	Rango dissoc inh	Rango-impB inh
CNC(=S)N/N=C/c1cn(Cc2ccc(F)cc2)c2ccccc12	28µM	n	n	n	n	n
Cc1ccc(C(=O)N2CCC(c3nn(-c4ccc(Cl)cc4)c(=O)[nH]3)CC2)cc1	25µM	x	x	x	x	x
O=C(NN1C(=O)c2cc(Br)ccc2NC1c1cc(Br)cc(Br)c1O)c1ccncc1 (configuration not stated)	50µM	n	n	x	u	u
O=C(Nc1ccc(Cl)cc1)N1CCC(c2nnc3n2C(C(=O)N2CCN(c4ncccn4)CC2)CC3)CC1 (configuration not stated)	n[6.33 µM]	x	x	x	x	x
CC(C)CCCC(=O)N1C[C@@H](C(=O)O)C[C@@H](C(=O)NCc2ccncc2)C1	n	x	x	x	x	x
O=C(CN1CCCCCC1)Nc1ccccc1	n	n	n	x	n	n
CC(C)NC(=O)c1nn(-c2ccccc2)nc1CO	n	x	x	x	x	x
O=C1Nc2ccccc2CC12CCCN(Cc1ccc(Cl)cc1)C2 (configuration not stated)	n[6.33 µM]	x	x	x	x	x
CC1CCN(CC(=O)N2CCCc3c2c(=O)oc2ccc(OCc4ccccc4)cc32)CC1	n	n	n	u	n	n
Cc1occc1C(=O)N(C)CC1CCCN(CCc2ccc(Cl)cc2)C1 (configuration not stated)	45µM	x	x	n	x	x
COc1ccccc1N1CCN(C(=O)c2cn[nH]c2-n2cnnn2)CC1=O	n	x	x	x	x	x
COC(=O)c1ccc(COC(=O)c2cc(-c3ccco3)nc3ccccc23)cc1	7.1µM	x	x	x	x	x
CCn1c(=S)[nH]c2c(c1=O)C(C)(C)Cc1ccccc1-2	u	n	n	n	n	n
Cc1ccc2[nH]c3nc(NN)nnc3c2c1	u	n	n	28.2µM	n	n
CN(C)c1ccc(/C=C2/C[N+](C)(C)C/C(=C/c3ccc(N(C)C)cc3)C2=O)cc1	50µM	x	n	n	16µM	u
Cc1cccn2c(Nc3ccc4c(c3)OCCO4)c(-c3ccc(Br)o3)nc12	u	n[12.3 µM]	x	u	x	x
CC(C)(C)C(=O)NCCCCNC(=O)C(C)(C)C	n	x	x	x	x	x
O=C(NNC(=O)c1cccs1)c1ccc(Cl)nc1	n	89µM	n	n	n	n
CN(C)C[C@@H]1CN(Cc2cccnc2)C[C@H]1NC(=O)C1CC=CC1	n	x	x	x	x	x
Clc1cccc(Cl)c1CO/N=C/c1c(-c2ccccc2)nc2n1CCS2	n	n	n	25.1µM	n	n
O=C1NCc2ccccc2CC12CCN(Cc1cccc(F)c1)CC2	n[6.33 µM]	x	x	x	x	x
Cc1cc(F)ccc1S(=O)(=O)NC(CN(C)C)c1ccccc1 (configuration not stated)	n	x	x	x	x	x
O=C(NC(=S)Nc1ccc(N2CCN(C(=O)c3ccccc3)CC2)cc1)c1cccs1	u	n	n	x	n	n
COCCN(CCOC)Cc1cc(=O)oc2cc(C)c(Cl)cc12	45µM	x	x	n	x	x
CN1CCN(C(c2ccc(C(F)(F)F)cc2)c2cc(Cl)c3cccnc3c2O)CC1 (configuration not stated)	u	n	x	x	x	x
SMILES	ALOX12 inh	TDP1 inh	TSG101-PTAP inh	ClpP mod	Rango dissoc inh	Rango-impB inh
CC(C)c1ccc(S(=O)(=O)c2nnn3c2nc(NCCc2ccccc2)c2sccc23)cc1	n	n	x	25.1µM	x	x
COC(=O)c1c(-c2cccs2)csc1NC(=O)COc1ccc(C(C)C)cc1	n	n	x	28µM	x	x
COc1ccc(-c2ccc(-c3noc(-c4ccco4)n3)c(OC)n2)cc1	n	n	n	28µM	u	u
CCONC(=O)C(C)NC(=O)c1cccs1 (configuration not stated)	n	x	x	x	x	x
Cc1ccc(CNC(=O)c2ccc(N3CCC4(CC3)CC(c3ccccc3)=NO4)c(N)c2)cc1	n	x	n	8.9µM	n	n
Cc1nc(N=Nc2ccc(C(=O)O)cc2)c(COP(=O)(O)O)c(C=O)c1O	x	14.1µM	x	x	x	x
COc1ccc2c(Cl)c(C(=O)NCCc3ccc(S(N)(=O)=O)cc3)sc2c1	n	x	n	14µM	n	n
